Screens (PubChem BioAssay)
NS1 inh = blocks influenza NS1 protein function | Potency, µM (titrated, usually from 46.1 µM), without a hit: top-dose activity, positive = more growth | actives 0.4% (n = 270,000); calls by dose curve; note: potency is the fitted concentration of half-maximal effect; actives are rising curves; nearly all actives have a fitted effect of over 50% in size
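Recovery from NS1-induced slow growth read by OD600 in budding yeast switched to galactose assay medium (pH 6.0, -URA) at 1:100 dilution. Compound 23 nl per well; the matching strain lacking NS1 serves as control.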
Pf growth 96h = P. falciparum growth inhibition at 96 hour, primary screen for plastid delayed-death inhibitors; AID 504834; P. falciparum luciferase reporter growth, 96 h; Potency, µM (series often up to 28.7 µM), inactives show at the top dose activity change, negative = inhibition, actives largely listed as inhibitors; actives 6.9% (n = 320,000); note: potency is the fitted concentration of half-maximal effect; % is set by controls: 0 for no effect and ±100 for the full control effect
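Parasite growth measured via integrated firefly luciferase reporter in P. falciparum. Infected erythrocytes at 2% hematocrit, 0.05% parasitemia final were treated 96 hours at 37 C under 5% CO2, and luminescence was read.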
Sm TGR inh = inhibitors of Schistosoma mansoni thioredoxin glutathione reductase; Q962Y6; purified TGR, DTNB reduction, TNB absorbance 405 nm; Potency, µM (series often up to 114 µM), for inactives: at the top dose activity change, negative = inhibition, most hits filed as inhibitors; actives 3% (n = 360,000); note: potency is the fitted concentration of half-maximal effect; % is set by controls: 0 for no effect and ±100 for the full control effect; nearly all actives have a fitted effect of over 60% in size
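Kinetic colorimetric format: TGR-catalysed, NADPH-driven DTNB reduction monitored via TNB absorbance. Enzyme dispensed at 20 nM; compound exposure 15 min at room temperature before reaction start.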
Shiga inhibitor = inhibitors of Shiga toxin in Vero cells. inhibition, % at 38.7 µM. actives 9.2% (n = 290,000). Vero cells, Shiga toxin protein synthesis inhibition reporter; in the data active = inhibition mostly above about 28%, no sharp cut-off; inactive = mostly below about 43%; note: 0% is about no effect
CHX counter = counter-screen hit for Shiga toxin inhibitors, cycloheximide; max response, %; actives 12% (n = 300,000); cell reporter, cycloheximide protein synthesis inhibition counterscreen; in the data active = max response mostly above about 13%, no sharp cut-off; inactive = mostly below about 14%; note: read at 38.3 µM for the half of the compounds with a filed dose; 0% is about no effect
Pf growth 48h = inhibits P. falciparum growth in the first generation, 48 h; actives 5.9% (n = 310,000); P. falciparum luciferase growth in erythrocytes, 48 h; Potency, µM (highest dose often 28.7 µM), inactives show at the top dose activity change, negative = inhibition, most hits filed as inhibitors; AID 504832; note: potency is the fitted concentration of half-maximal effect; % is set by controls: 0 for no effect and ±100 for the full control effect
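Firefly luciferase activity from engineered P. falciparum reports growth; inhibitors lower the luminescent signal. Cultures contained 2% hematocrit erythrocytes at 0.1% final parasitemia.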
The depositor's hits bear a star; ? = inconclusive; . = no result given; [ ] = remark or other dose. Hits are enriched below; roughly 21% of the tested compounds scored in any of these assays. Unless noted, calls come from the whole dose curve; as a rule, active = well fitted curve in the direction sought with a large enough effect; inconclusive = small, poorly fitted or top-dose-only effect, or another doubt; inactive = no such curve, though single readings can be large; an effect the other way counts as inactive or inconclusive.

SMILES | NS1 inh | Pf growth 96h | Sm TGR inh | Shiga inhibitor | CHX counter | Pf growth 48h
Cc1nnc2sc(-c3cccc(F)c3)nn2c1=O | 5% | ? | 7% | -6 | -2 | ?
Cc1c(N(C)S(=O)(=O)c2cc(C(=O)N3CCCC3)ccc2Cl)c(=O)n(-c2ccccc2)n1C | 14% | 4.7µM* | -11% | -3 | 3 | 13µM*
S=C(Nc1cccnc1)N1CCc2ccccc21 | 1% | 5.2µM* | -2% | -4 | -1 | 10%
Oc1ccccc1/C=N/NC(=S)NC1CC2CC1C1C=CCC21 (stereo not drawn) | 4% | 1.9µM* | 6% | 49* | 53* | 3.3µM*
O=c1c2c(nc3cc(-c4ccccc4)[nH]n13)CCS2 | 0% | 272% | 6% | 75* | 43* | 49%
Cc1cc(C)nc(N2CCN(c3ccc(F)cc3)CC2)n1 | -5% | 78% | 2% | 2 | 2 | ?
CC1CC(C)(C)CC2(C1)NC(=O)N(CC(=O)N(C)Cc1nc3ccccc3c(=O)[nH]1)C2=O (stereo not drawn) | . | 15% | -1% | . | . | 12%
Nc1cc(N)nc(SCCN2CCCCC2)n1 | -7% | ? | 2% | -11 | -2 | -10%
CCn1c(C)cc(/C=C2\NC(=O)N(Cc3ccccc3)C2=O)c1C | ? | ? | ? | -7 | -1 | .
CN1CCc2c(sc3c2C(=O)NC(/C=C\c2ccccc2)N3)C1 (stereo not drawn) | 4% | -12% | 10µM* | 28 | -3 | 6%
COc1ccc(NC(=S)NC(NC(C)=O)C(Cl)(Cl)Cl)c([N+](=O)[O-])c1 (stereo not drawn) | 10% | ? | -19% | -3 | 1 | 14%
COc1ccc(NC(=O)Cn2c(=O)n(CCc3ccccc3)c(=O)c3sc4ccccc4c32)cc1 | . | . | 0% | . | . | .
CC(=NCc1ccco1)c1c(O)n(-c2ccccc2C)c(=O)[nH]c1=O | 1% | 3% | -29% | 67 | 6 | -12%
Cc1ccc(NC(=O)c2cc(S(=O)(=O)N3CCC(C)CC3)cn2C)cc1Cl | . | . | 7% | . | . | .
CC(OC(=O)c1cccc(S(=O)(=O)N(C)C)c1)C(=O)NCc1ccc2c(c1)OCO2 (stereo not drawn) | . | -3% | -12% | . | . | -13%
CC1CC(C)CN(C(=O)Cn2c(=O)n(CCCCC(=O)NC3CCCC3)c(=O)c3ccccc32)C1 (stereo not drawn) | -3% | 13% | 28µM* | 1 | -4 | -20%
CN1CCN(c2nc(N(C)C)oc(=O)c2C#N)CC1 | 5% | 0.0037µM* | -14% | -16 | -3 | -13%
O=C(c1ccccc1)c1cn(CC(=O)N2CCOCC2)c2ccccc12 | -2% | 6% | 0% | 9 | 3 | 11%
Clc1ccc(-n2ncc3c(NCc4ccccn4)ncnc32)cc1 | 6% | ? | 0% | -22 | -2 | -27%
COc1ccccc1CC(=O)Nc1ccc(NC(=O)c2cccs2)cc1 | 8% | ? | 2% | -5 | -3 | -3%
COc1ccc(/C=C/c2nnc(NC(=O)C(C)(C)C)s2)cc1 | -12% | -18% | 9% | 26 | 22* | -25%
O=C(Nc1ccc2c(c1)OCO2)N1CCCc2ccccc21 | 7% | 93% | -16% | 85* | 35* | 77%
CCC(SC1=N/C(=C/c2ccccc2)C(=O)N1c1ccccc1)C(=O)Nc1cc(C)on1 (stereo not drawn) | -9% | 10% | -6% | -11 | -2 | 5.9µM*
C/C(=C(/CCOC(=O)C(C)C)SS/C(CCOC(=O)C(C)C)=C(\C)N(C=O)Cc1cnc(C)nc1N)N(C=O)Cc1cnc(C)nc1N | . | ? | . | . | . | -1%
COc1ccccc1NS(=O)(=O)c1cccc(C(=O)NCC(c2ccccc2OC)N2CCCC2)c1 (stereo not drawn) | . | ? | -2% | . | . | 8.3µM*
SMILES | NS1 inh | Pf growth 96h | Sm TGR inh | Shiga inhibitor | CHX counter | Pf growth 48h
Clc1cccc(-c2ccc(CNCc3ccccn3)o2)c1 | 0% | ? | 13µM* | 81* | 32* | 216%
Cc1ccc(OCCn2c(=O)sc3ccccc32)cc1 | -6% | ? | -2% | 61* | 45* | -2%
O=C(Nc1cccc(N2C(=O)C3C4C=CC(C4)C3C2=O)c1)c1cccs1 (stereo not drawn) | ? | -1% | 14% | 4 | 2 | 19%
O=C(OCn1ncc(Br)c(Br)c1=O)c1c(F)cccc1F | -135% | . | 0.56µM* | 3 | 17* | ?
Cc1ccc(CNC(=O)c2ccc(CSCc3cccc(C)c3)o2)cc1 | . | . | -9% | . | . | .
CCOc1cc(CN2CCCC(C(=O)c3cccc(C(F)(F)F)c3)C2)ccc1O (stereo not drawn) | 5% | 8% | ? | -8 | 8 | 5.2µM*
CCn1ccnc1CN(C)C(=O)CCc1nnc(CCCc2ccccc2)o1 | -7% | -17% | -12% | 20 | 10 | ?
CC(C(=O)NCC1CCCCC1)N1CCN(S(=O)(=O)c2cccs2)CC1 (stereo not drawn) | . | ? | -10% | . | . | 9.3µM*
Cc1cc(C)c(S(=O)(=O)Nc2cc(C)on2)c(C)c1 | -40% | 0% | 5% | -7 | -1 | 0%
CNC(=S)N1CCN(c2nc(-c3ccc(F)cc3)cs2)CC1 | 19% | 17% | -16% | 20 | 13* | 6%
COc1ccc(C(=O)NC2CCN(C(=S)Nc3ccc(C)cc3)CC2)cc1 | 7% | 14% | 9% | -14 | -2 | 15%
Cc1c(Cl)cccc1NC(=O)COCc1cc(-c2ccc3c(c2)OCO3)on1 | . | . | 2% | . | . | .
C(=N\Nc1nc(-c2cccnc2)nc2ccccc12)/c1ccccc1 | 13% | -22% | 1% | 50* | 23* | ?
Cc1cc(F)ccc1S(=O)(=O)N1CCCOC1CNC(=O)C(=O)NCc1ccccn1 (stereo not drawn) | 5% | -3% | -3% | 23 | -3 | -9%
CC(C)c1ccc(NC(=O)C2CCCN2S(=O)(=O)c2ccc3nc(-c4ccccc4)[nH]c3c2)cc1 (stereo not drawn) | . | . | -15% | . | . | .
COc1ccc(NC(=O)Cn2cnc3c(nnn3-c3ccc(C)cc3)c2=O)cc1 | 5% | 38% | 8% | -8 | -5 | 2%
O=C(NNC(=O)C1CC1c1ccccc1)Nc1ccccc1 (stereo not drawn) | -4% | 42% | 0% | -5 | 3 | -10%
COc1ccc(/C=N/NC(=S)Nc2ccccc2)cc1COc1ccc(F)cc1 | ? | ? | -2% | 13 | 4 | 10µM*
Cc1cc2c(cc1C)NC1=C(N2)OC(c2cccc(O)c2)C1=O (stereo not drawn) | -5% | 8% | 9% | 38 | 7.4* | 5%
O=C(Cc1cccc(C(F)(F)F)c1)N1CCN(CC(=O)N2CCCC2)CC1 | . | ? | -10% | . | . | 13µM*
CC(C)OC(=O)CCC(=O)Nc1nc2ccccc2s1 | -16% | -16% | 10%[11.4 µM] | 31 | 13 | .
